The list is not random: actives were taken first. Their share in the collection is about 6.1%.
DRD3 antagonist: qHTS of D3 Dopamine Receptor Antagonist: qHTS; D3R cells, DiscoveRx beta-arrestin luminescence, antagonist mode; hits give low values; max response, negative = inhibition, %; hit rate 2.5% among 360,000; AID 652054, 2013; in the data active means max response below about -50%; inconclusive means no clear call, values can overlap the other calls
Target sequence (P35462 whole entry, looked up): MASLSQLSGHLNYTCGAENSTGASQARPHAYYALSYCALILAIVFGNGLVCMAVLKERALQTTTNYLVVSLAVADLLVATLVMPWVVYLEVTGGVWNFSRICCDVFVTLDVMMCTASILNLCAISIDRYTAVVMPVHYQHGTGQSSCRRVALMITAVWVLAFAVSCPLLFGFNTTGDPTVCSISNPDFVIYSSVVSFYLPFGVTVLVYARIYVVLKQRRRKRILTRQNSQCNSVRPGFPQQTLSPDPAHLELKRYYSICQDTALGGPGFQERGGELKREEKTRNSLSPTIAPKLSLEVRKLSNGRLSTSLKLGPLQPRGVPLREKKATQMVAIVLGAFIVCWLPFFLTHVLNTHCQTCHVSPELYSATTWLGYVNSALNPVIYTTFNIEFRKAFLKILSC
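Cells plated overnight at 1500 cells/well, then exposed to library compounds with dopamine controls for 90 minutes at 37 degrees C. DiscoveRx reagent added for 30–60 minutes at room temperature; luminescence read, quantitative HTS format.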
D1 antag: Antagonist of Human D 1 Dopamine Receptor: qHTS. HEK293 TREx D1 cells, calcium flux, dopamine EC80; hits give low values. AID 504652, 2011. activity change, negative = inhibition, % at 10 µM. D(1A) dopamine receptor (Homo sapiens), P21728. hit rate 3.2% among 360,000; in the data active means activity change below about -30%
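Using tetracycline-induced force-coupled D1 Hek293 cells and a calcium dye, signals were followed for 180 s after compound, then for 180 s after EC80 dopamine, to detect inhibitors.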
D1 agonist: Allosteric Agonists of the Human D1 Dopamine Receptor: qHTS; D(1A) dopamine receptor (Homo sapiens), P21728; HEK293 T-REx D1 cells, calcium flux, agonist mode; activation, % at 2 µM; hit rate 1% among 360,000; in the data active means activation above about 30%
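Tetracycline-induced HEK293 TREx D1 cells, force-coupled to calcium signalling, were dye-loaded with a no-wash calcium kit. Compound was pin-added after a 10 s baseline. Fluorescence was read kinetically at 1 cycle/s for 180 s, with calcium rises flagged as agonism.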
D3 ag: qHTS of D3 Dopamine Receptor Agonist: qHTS; D(3) dopamine receptor (Homo sapiens), P35462; D3R DiscoveRx beta-arrestin cells, luminescence, 90 min; max activation, %; hit rate 0.58% among 410,000; in the data active means max activation above about 30%
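Agonist mode: compounds and dopamine controls were applied to plated cells for 90 min at 37 degrees C after an overnight attachment at 1500 cells/well. Luminescent read-out followed 30 - 60 minutes at room temperature with DiscoveRx detection reagent.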
D1 PAM: Potentiators of Human D1 Dopamine Receptor: qHTS | potentiation, % at 10 µM | HEK293 TREx D1 cells, calcium flux, dopamine EC20 potentiation | AID 504651, 2011 | D(1A) dopamine receptor (Homo sapiens), P21728 | hit rate 0.036% among 360,000; in the data active means potentiation above about 30%
Large screens that a line does not name were inactive.

O=S(=O)(c1ccc(-c2csc(=Nc3ccc(OC(F)(F)Cl)cc3)n2CCCO)cc1)N1CCCC1	none (no result: DRD3 antagonist)
O=C(NC1CCSc2ccccc21)c1ccc([N+](=O)[O-])cc1 (stereo unspecified)	none
Cc1cccc(N2CCN(CC(=O)Nc3nccs3)CC2)c1C	none
O=C(NCC(=O)N(c1cccnc1)C(C(=O)NC1CCCC1)c1ccccc1)c1ccco1 (stereo unspecified)	D3 ag 52
O=C1C(Cc2ccccc2)Nc2ncnc(N3CCc4ccccc4C3)c2N1Cc1ccc(Cl)cc1 (stereo unspecified)	DRD3 antagonist -59
COC(=O)C1=C(C)NC2=C(C(=O)CCC2)C1c1ccsc1 (stereo unspecified)	none (no result: DRD3 antagonist, D3 ag)
Clc1ccccc1Cn1cccc1C1=NC(Cc2ccccc2)CO1 (stereo unspecified)	none (no result: DRD3 antagonist)
Cc1ccccc1NC(=O)Cn1c(=O)n(CCC(=O)N2CCc3ccccc3C2)c(=O)c2ccccc21	none (no result: DRD3 antagonist)
CCOC(=O)c1ccc(N/C=C\C(=O)c2cccc(OC)c2)cc1	D1 antag -46
Cc1ccccc1N1CCN(C2CCCN(C(=O)CN3CCCC3=O)C2)CC1 (stereo unspecified)	none
Cc1cccc(C)c1Nc1nnc(SCC(=O)NCc2cccs2)s1	none
Fc1cc(F)c2ncc3c(-c4ccccc4)nn(-c4cccc(Cl)c4)c3c2c1	none (no result: DRD3 antagonist)
CCCCC(c1nnnn1CCOC)N1CCN(Cc2ccccc2)CC1 (stereo unspecified)	DRD3 antagonist -80
Cc1ccc(-c2nn3c(C)nnc3c3ccccc23)cc1S(=O)(=O)NC(C)c1ccccc1 (stereo unspecified)	DRD3 antagonist -54
CCOC(=O)c1cc2c(C)n(-c3ccc(C)cc3)c(C)c2ccc1=O	D1 antag -58
CN(c1ccc(F)cc1)S(=O)(=O)c1ccc(Cl)c(C(=O)Nc2ccncc2)c1	D1 antag -48
O=C(Nc1nnc(SCc2ccccc2Cl)s1)C1COc2ccccc2O1 (stereo unspecified)	DRD3 antagonist -59
c1ccc(COc2ccc(OCCCN3CCCC3)cc2)cc1	DRD3 antagonist inconclusive
O=C1c2ccccc2S(=O)(=O)c2cc(N3CCN(c4ccccc4)CC3)ccc21	D3 ag 52 (no result: D1 antag, D1 agonist, D1 PAM)
COc1ccc(OCCCCn2c(-c3ccc(Cl)cc3)nc3ccccc3c2=O)cc1	none (no result: DRD3 antagonist)
COc1ccc(N2CCN(CCCn3c(=S)[nH]c4ccccc4c3=O)CC2)cc1	DRD3 antagonist -75
Cc1cccc(CNC(=O)c2sc(=O)n(Cc3c(C)cccc3C)c2C)c1	DRD3 antagonist -90 (no result: D1 antag, D1 agonist, D1 PAM)
CN(C)c1ccc(/C=C/C(=O)c2cccc(Br)c2)cc1	D1 antag -75.2, D1 agonist 771.9
CC(=O)Nc1ccc2[nH]c3ccccc3c2c1	none
O=C1C(C=NCCCN2CCOCC2)=C(O)c2ccccc21	D1 antag -37
N#CC1=C(S)N(c2ccc(F)cc2)C(c2ccco2)NC1=O (stereo unspecified)	none
CCCCNC(=O)/C=C1\Sc2ccccc2NC1=O	none
O=[N+]([O-])c1cccc(CN2CCN(Cc3ccco3)CC2)c1	DRD3 antagonist -75
CCOc1ccc2nc(NS(=O)(=O)c3ccc(NC(C)=O)cc3)sc2c1	DRD3 antagonist -57
COc1cccc(-c2ccc3ncnc(NCc4cccnc4)c3c2)c1	none (no result: DRD3 antagonist, D3 ag)
CCOc1ccc(OCc2cccc(C(=O)N3CCCCCC3)c2)cc1	none
COc1ccc(C2NCCc3sccc32)cc1 (stereo unspecified)	D3 ag 73
O=S(=O)(c1ccc(N2CCC(c3ccc(Cl)cc3)=N2)cc1)N(CCO)CCO	D1 agonist 121.5
COc1ccc(CCNCc2ccc(OCc3ccccc3)cc2)cc1	D1 agonist 61
O=C(Nc1ccccc1)C1CC(=O)N(Cc2ccccc2)C1 (stereo unspecified)	none
COc1ccc(CNC(=O)CCC(=O)N2CC3CCCN3c3ccccc32)cc1 (stereo unspecified)	none (no result: DRD3 antagonist)
CNC(=S)N(Cc1cc2cc(C)cc(C)c2[nH]c1=O)C1CCCC1	none
CCc1cc(C(=O)Nc2sc(C)c(CC)c2C#N)no1	none (no result: DRD3 antagonist)
Cc1ccc(N/N=C(\Cc2nc3ccccc3[nH]2)c2ccccc2)cc1	DRD3 antagonist -60.2
CCOC(=O)c1c(NC(=O)CSc2nnc(Cc3ccccc3)o2)sc(C(C)=O)c1C	D1 antag -36
O=[N+]([O-])c1ccc(N/N=C/c2cn(Cc3ccc(F)cc3)c3ccccc23)nc1	DRD3 antagonist -54
Cn1cnc(S(=O)(=O)N2CCN(c3cccc(C(F)(F)F)c3)CC2)c1	D1 antag -32
Cc1ccc(S(=O)(=O)c2c(Nc3ccc(C)c(C)c3)sc(C(=O)c3ccc4c(c3)OCO4)c2N)cc1	D1 agonist 67.6 (no result: DRD3 antagonist)
O=C(CCN1CCOCC1)Nc1c(-c2ccccc2)c2cc(Br)ccc2[nH]c1=O	none
CCOC(=O)c1sc(=S)n(-c2ccccc2)c1N	none
CCC(=NCCc1c(C)[nH]c2ccc(OC(F)(F)F)cc12)C1=C(O)CC(c2ccccc2)CC1=O (stereo unspecified)	DRD3 antagonist inconclusive
CCc1nnc2c(Nc3ccc(Br)c(C)c3)nc3ccccc3n12	none (no result: DRD3 antagonist)
O=c1[nH]c(/C=C/c2ccc(Br)cc2)nc2ccccc12	none
Cc1ccc(-c2noc(CCC(=O)NCCN3CCN(Cc4ccccc4)CC3)n2)cc1	none
COc1cccc(CCc2ccccc2OCC(CN(C)C)OC(=O)CCC(=O)O)c1 (stereo unspecified)	none (no result: DRD3 antagonist, D1 antag, D1 agonist, D1 PAM)
COC(=O)c1ccc2c(=O)n(CCCCCC(=O)N3CCN(c4cc(Cl)ccc4C)CC3)c(=O)[nH]c2c1	none (no result: DRD3 antagonist)
CC1CCCC(NC(=O)CSc2n[nH]c(=O)n2Cc2ccccc2)C1C (stereo unspecified)	D3 ag 48 (no result: D1 antag, D1 agonist, D1 PAM)
Cc1cccc(C)c1NC(=O)CSc1nnnn1-c1ccc(C(=O)O)cc1	DRD3 antagonist -79
CN(C)CCCN1C(=O)c2cccc3cccc(c23)C1=O	none
O=C(NC(=S)Nc1cccc(F)c1)c1cccc([N+](=O)[O-])c1	DRD3 antagonist -51
Nc1ccc2c3c(cccc13)-c1ccccc1-2	D3 ag 30.0 (no result: D1 antag, D1 agonist, D1 PAM)
CCc1cccc(NC(=O)Cn2nc(C)c3sc4ccccc4c3c2=O)c1	D1 antag -42 (no result: DRD3 antagonist)
CCCCCCCCCCCCCCCC(=O)OC[C@@H](O)[C@H]1OC[C@H](O)[C@H]1O	none (no result: DRD3 antagonist, D1 antag, D1 agonist, D1 PAM)
c1ccc(COc2ccc(CNCc3cccs3)cc2)cc1	D1 agonist 129, D1 PAM 42
CN1C(=O)c2cccc3c(S(=O)(=O)N4CCCC4C(=O)O)ccc1c23 (stereo unspecified)	D1 antag -37.6
COc1cccc(-n2cc(C(=O)NCc3ccc(C)cc3)c3ccccc3c2=O)c1	none (no result: DRD3 antagonist)
COc1ccc(C(O)c2nc(-c3ccccc3)cs2)cc1 (stereo unspecified)	D3 ag 63 (no result: D1 antag, D1 agonist, D1 PAM)
Cc1ccc2c(CC(=O)N3CCN(S(=O)(=O)c4ccccc4)CC3)coc2c1	none
CN1CCN(c2ccc(-c3cc(NC=O)c4ncc(-c5ccccc5)n4c3)cc2)CC1	DRD3 antagonist -54 (no result: D1 antag, D1 agonist, D1 PAM)
CCN(CC)C(=O)Cn1c(SCCOc2ccc(Cl)cc2)nc2ccccc21	none (no result: DRD3 antagonist)

Screens from PubChem.
